Experimental data reported in PubChem BioAssay AID1159580 (chemical genetic matrix, 2015).
Where “and” joins values, the source holds several entries; their conditions need not be identical. Identical values can stand only once. Among all 5,500 compounds or so, about 2,000 (36%) were called active. Another 18% or so got no clear call; they are omitted. No stated cut-off is given here; in the data, active means normalized growth mostly below about 0.91 (no sharp cut-off); inconclusive means no clear call, values can overlap the other calls; inactive means mostly above about 0.92. Some of the results follow.

Assay: chemical genetic growth profiling, strain panel (AID 1159580);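 further: tested at 20 µM; growth read once vehicle control cultures reached saturation at 30 °C; 1 = growth at the plate median or of vehicle wells; lower values mean less growth of the strain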
Settings: S. cerevisiae deletion strains, growth OD

Measured: normalized growth

CO[C@H]1C[C@H](O[C@H]2[C@H](C)[C@@H](OC3O[C@H](C)C[C@H](N(C)C)[C@H]3O)[C@@H](C)C[C@]3(CO3)C(=O)[C@H](C)[C@@H](O)[C@@H](C)[C@@H](C)OC(=O)[C@@H]2C)O[C@@H](C)[C@@H]1O (some centres not stated)
inactive: locus YAL013W, strain DEP1, hits give low values 1.01 | locus YAL021C, strain ccr4, hits give low values 1.03 | locus YAL026C, strain drs2, hits give low values 0.991 | locus YAL030W, strain snc1, hits give low values 1.01 | locus YBL061C, strain skt5, hits give low values 1 | locus YBR009C, strain hhf1, hits give low values 0.96 | locus YBR021W, strain FUR4, hits give low values 0.994 | locus YBR023C, strain chs3, hits give low values 1.02 | locus YBR171W, strain sec66, hits give low values 0.996 | locus YBR229C, strain ROT2, hits give low values 1.02 | locus YBR231C, strain swc5, hits give low values 1.02 | locus YBR279W, strain paf1, hits give low values 1.01 | locus YCL011C, strain gbp2, hits give low values 0.998 | locus YCL016C, strain dcc1, hits give low values 1.02 | locus YCL029C, strain bik1, hits give low values 1 | locus YCL061C, strain MRC1, hits give low values 1.02 | locus YCL069W, strain vba3, hits give low values 1 | locus YCR088W, strain abp1, hits give low values 1.01 | locus YDL005C, strain med2, hits give low values 1.02 | locus YDL035C, strain GPR1, hits give low values 1.01 | locus YDL040C, strain nat1, hits give low values 1.01 | locus YDL074C, strain BRE1, hits give low values 1.02 | locus YDL101C, strain DUN1, hits give low values 1.02 | locus YDL134C, strain PPH21, hits give low values 1.01 | locus YDL185W, strain tfp1, hits give low values 1.01 | locus YDL192W, strain arf1, hits give low values 1.01 | locus YDR001C, strain nth1, hits give low values 1 | locus YDR069C, strain doa4, hits give low values 1.03 | locus YDR101C, strain arx1, hits give low values 1 | locus YDR137W, strain rgp1, hits give low values 0.998 | locus YDR150W, strain NUM1, hits give low values 1 | locus YDR159W, strain sac3, hits give low values 0.994 | locus YDR162C, strain NBP2, hits give low values 1.01 | locus YDR195W, strain ref2 1.01 | locus YDR297W, strain sur2, hits give low values 1.01 | locus YDR318W, strain mcm21, hits give low values 1.01 | locus YDR334W, strain swr1, hits give low values 0.995 | locus YDR335W, strain msn5, hits give low values 0.998 | locus YDR388W, hits give low values 0.991 | locus YDR392W, strain spt3, hits give low values 0.945 | locus YDR502C, strain sam2, hits give low values 1.02 | locus YEL003W, strain gim4, hits give low values 0.987 | locus YEL037C, strain rad23, hits give low values 0.994 | locus YEL061C, strain CIN8 (second series), hits give low values 0.999 | locus YEL061C, strain CIN8, hits give low values 1 | locus YER015W, strain faa2, hits give low values 0.992 | locus YER016W, strain bim1, hits give low values 1.02 | locus YER110C, hits give low values 0.986 | locus YER111C, strain swi4, hits give low values 1 | locus YER155C, strain BEM2 (second series), hits give low values 1.02 | locus YER155C, strain BEM2, hits give low values 1 | locus YER167W, strain BCK2, hits give low values 1.01 | locus YFR010W, strain ubp6, hits give low values 0.988 | locus YGL078C, strain dbp3, hits give low values 1 | locus YGL086W, strain mad1, hits give low values 0.995 | locus YGL167C, strain pmr1, hits give low values 0.994 | locus YGL173C, strain kem1, hits give low values 1 | locus YGL227W, strain vid30, hits give low values 1.02 | locus YGL240W, strain doc1, hits give low values 1.03 | locus YGL248W, strain PDE1, hits give low values 1.02 | locus YGL253W, strain hxk2, hits give low values 1.02 | locus YGR078C, strain PAC10, hits give low values 1.02 | locus YGR135W, strain pre9, hits give low values 1.01 | locus YGR229C, strain SMI1, hits give low values 1.03 | locus YGR252W, strain gcn5, hits give low values 1.14 | locus YHR013C, strain ard1, hits give low values 1.02 | locus YHR027C, strain rpn1, hits give low values 0.999 | locus YHR030C, strain SLT2, hits give low values 1.01 | locus YHR079C, strain IRE1 (second series), hits give low values 0.989 | locus YHR079C, strain IRE1, hits give low values 1.01 | locus YHR094C, strain hxt1, hits give low values 0.98 | locus YHR129C, strain ARP1, hits give low values 0.998 | locus YHR142W, strain chs7, hits give low values 0.972 | locus YHR200W, strain rpn10, hits give low values 1.01 | locus YIL066C, strain RNR3, hits give low values 1.02 | locus YIL073C, strain SPO22, hits give low values 1.05 | locus YIL125W, strain kgd1, hits give low values 1 | locus YIR030C, strain dcg1, hits give low values 0.993 | locus YJL092W, strain hpr5, hits give low values 1.01 | locus YJL095W, strain BCK1 (second series), hits give low values 1.01 | locus YJL095W, strain BCK1, hits give low values 1.03 and 0.995 | locus YJL115W, strain asf1, hits give low values 0.991 | locus YJL129C, strain trk1, hits give low values 1 | locus YJL134W, strain LCB3, hits give low values 1 | locus YJL154C, strain vps35, hits give low values 1 | locus YJL164C, strain tpk1, hits give low values 0.982 | locus YJL166W, strain qcr8, hits give low values 1.03 | locus YJL168C, strain set2, hits give low values 0.987 | locus YJL187C, strain SWE1 (second series), hits give low values 1.02 | locus YJL187C, strain SWE1, hits give low values 1 | locus YJR043C, strain POL32, hits give low values 1.02 | locus YJR066W, strain TOR1, hits give low values 0.981
